From PubChem BioAssay (NCATS)
Results filed as inconclusive are left out. Calls of active or inactive are those of the source. Calls follow the shape of the dose curve; as a rule, active = well fitted inhibition curve with a large enough effect; inconclusive = small, poorly fitted or top-dose-only effect; inactive = no such curve, though single readings can be large or run the other way. Where a SMILES comes first, the peptide text is derived from it.

Test: Primary qHTS for inhibitors of nuclear receptor binding SET domain protein 2 (NSD2) in an RCH-ACV wild type WT cells (2C) (AID 1645877); also: nearly all actives have a fitted effect of over 70% in size
Conditions: RCH-ACV (leukaemia line) NSD2 WT (2C) viability, CellTiter-Glo, 72 h; series mostly up to 44.9 µM; activity change, negative = cell killing: at the top concentration
% is scaled to controls: 0 for no effect and ±100 for the full control effect.

Row | SMILES | activity change, negative = cell killing | outcome
1 | CC1CC(=O)C2=C(O1)OC1(C)CCC3C(C)(C)C4OC4C(=O)C3(C)C1C2 (stereo not drawn) | -0.411% (inactive) | –
2 | CC(C)C(NC(=O)c1ccc(O)cc1)C(=O)N1CCCC1C(=O)Nc1c(O)cccc1C(=O)O (stereo not drawn) | -3.22% [at 17.3 µM] (inactive) | –
3 | NC1(c2ccc(NC(=O)c3ccnc(-c4cc(C(=O)O)ccn4)c3)cc2)CC1 | 1.17% (inactive) | –
4 | CC(=O)NC(Cc1ccccc1)C(=O)NC(C(=O)O)C(C)C (stereo not drawn) (Ac-Phe-Val-OH; configuration not given here) | -26.4% (inactive) | –
5 | C=CC(C)(O)CC/C=C(\C)C(=O)O[C@@H]1[C@@H](O)[C@H](OC(C)(C=C)CC/C=C(\C)C(=O)O)O[C@H](CO)[C@H]1OC(=O)/C(C)=C/CCC(C)(O)C=C (stereo partly drawn) | -6.36% [at 17.3 µM] (inactive) | –
6 | CC1(C)C=Cc2c(ccc3c2N=C2C(C)(C)[C@@H]4C[C@]56CCCN5C(=O)[C@@]4(C[C@]23O)NC6=O)O1 | – | inactive [at 17.3 µM]
7 | CC(C)C1(O)NC(=O)C(CC2(O)c3ccccc3N3C(=O)C(C)(C)NC32)n2c1nc1ccccc1c2=O (stereo not drawn) | -12.5% [at 17.3 µM] (inactive) | –
8 | C=C[C@@](C)(CCC=C(C)C)O[C@@H]1O[C@H](CO[C@@H]2OC[C@H](O)[C@H](O)[C@H]2O)[C@@H](O)[C@H](O)[C@H]1O | -1.62% [at 17.3 µM] (inactive) | –
9 | COC(=O)CCC1(C)C(C(C)(C)O)C(O)CC2(C)Oc3c(C)c4c(c(OC)c3CC21)C(=O)OC4 (stereo not drawn) | -11% [at 17.3 µM] (inactive) | –
10 | CC(C)(O)c1ccc2c(c1)C(=O)C[C@H]1[C@](C)(C(=O)O)CCC[C@]21C | – | inactive
11 | O=C(O)Cc1cn([C@@H]2O[C@H](CO)[C@@H](O)[C@H](O)[C@H]2O[C@@H]2O[C@H](CO)[C@@H](O)[C@H](O)[C@H]2O)c2ccccc12 | – | inactive [at 17.3 µM]
12 | COC(=O)C1=CO[C@@H](O[C@@H]2O[C@H](CO)[C@@H](O)[C@H](O)[C@H]2O)/C(=C\CO)[C@@H]1CC(=O)OCCc1ccc(O)cc1 | – | inactive [at 17.3 µM]
13 | CC1=CC(=O)CC(C)(C)C1CCC(C)O[C@@H]1O[C@H](CO)[C@@H](O)[C@H](O)[C@H]1O (stereo partly drawn) | -0.814% (inactive) | –
14 | C=CCC1=C[C@]2(OC)[C@H](C)[C@@H](c3ccc(OC)c(OC)c3)O[C@]2(OC)CC1=O | -22% (inactive) | –
15 | Cn1nccc1-c1ccccc1Oc1ccc(S(=O)(=O)Nc2nccs2)cc1C#N | – | inactive
16 | C[C@@H]1CC[C@]2(C(=O)O[C@@H]3O[C@H](CO[C@@H]4O[C@H](CO)[C@@H](O)[C@H](O)[C@H]4O)[C@@H](O)[C@H](O)[C@H]3O)CC[C@]3(C)C(=CCC4[C@@]5(C)CC[C@H](O)[C@](C)(C(=O)O)C5CC[C@]43C)[C@@H]2[C@]1(C)O (stereo partly drawn) | -8.35% [at 9.23 µM] (inactive) | –
17 | CC(C)(OC1OC(CO)C(O)C(O)C1O)C1CCC(O)(CO)C2CC(=O)C(C)(O)C2C1 (stereo not drawn) | – | inactive [at 17.3 µM]
18 | C=C1CC[C@H]2[C@@](C)(CCC(O)[C@@]2(C)CO)[C@@H]1/C=C/C(=C\C(=O)O)C(=O)O (stereo partly drawn) | -9.49% (inactive) | –
19 | CC1CCC2C(C)(C)C(O)C(O)CC2(C)C12Cc1c(O)cc(CO)c(C=O)c1O2 (stereo not drawn) | -29.7% [at 17.3 µM] (inactive) | –

Row | SMILES | activity change, negative = cell killing | outcome
20 | CC1CCC2(NC1)OC1C(O)C3C4CCC5CC(O[C@@H]6O[C@H](CO)[C@@H](O)[C@H](O)[C@H]6O[C@@H]6O[C@@H](C)[C@H](O)[C@@H](O)[C@H]6O)CCC5(C)C4CCC3(C)C1C2C (stereo partly drawn) | -28.6% [at 17.3 µM] (inactive) | –
21 | C[C@]12CC[C@@H]3c4ccc(O)cc4CC[C@H]3[C@@H]1C[C@@H](O[C@@H]1O[C@H](C(=O)O)[C@@H](O)[C@H](O)[C@H]1O)[C@@H]2O | -14.7% (inactive) | –
22 | COC(=O)C(Cc1ccccc1)NC(=O)c1ccccc1 (stereo not drawn) | -4.48% (inactive) | –
23 | OC[C@H]1O[C@@H](OC[C@H]2O[C@@H](OCc3ccccc3)[C@H](O)[C@@H](O)[C@@H]2O)[C@H](O)[C@@H](O)[C@@H]1O | 3.15% [at 17.3 µM] (inactive) | –
24 | O=C(O[C@H]1[C@H](Oc2ccc(O)cc2CO)O[C@H](CO)[C@@H](O)[C@@H]1O)c1ccccc1 | 1.06% [at 17.3 µM] (inactive) | –
25 | CC(=O)c1[nH]cc(CCC(=O)O)c1CC(=O)O | – | inactive
26 | C=CC(C)(O)CC/C=C(\C)C(=O)O[C@@H]1[C@@H](O)[C@H](OC(C)(C=C)CC/C=C(\C)C(=O)O[C@@H]2O[C@H](CO)[C@@H](O)[C@H](O)[C@H]2O)O[C@H](CO)[C@H]1OC(=O)/C(C)=C/CCC(C)(O)C=C (stereo partly drawn) | -2.41% [at 9.23 µM] (inactive) | –
27 | C/C(=C\CCC(C)C1CC(O)C2(C)C3CCC4C(C)(C)C(OC5OCC(O)C(O)C5O)CCC45CC35CC(O)C12C)C(=O)O (stereo not drawn) | -7.72% [at 17.3 µM] (inactive) | –
28 | Cc1sc(C)c(C(=O)NC2(c3ccc(C(=O)O)cc3)CC2)c1Cc1ccc(C(F)(F)F)cc1 | -3.18% (inactive) | –
29 | CC[C@H]1OC(=O)[C@H](C)C(=O)[C@H](C)[C@@H](OC2O[C@H](C)C[C@H](N(C)C)[C@H]2O)[C@@H](C)C[C@@H](C)C(=O)/C=C/[C@]1(C)O (stereo partly drawn) | -18.4% [at 17.3 µM] (inactive) | –
30 | O=C1NC(=O)/C(=C/c2cccc(C(F)(F)F)c2)S1 | -13% (inactive) | –
31 | C=C(C)C1CCC2(C(=O)OC3OC(COC4OC(CO)C(O)C(O)C4O)C(OC4OC(C)C(O)C(O)C4O)C(O)C3O)CCC3(C(=O)O)C(CCC4C5(C)CCC(=O)C(C)(C)C5CCC43C)C12 (stereo not drawn) | – | inactive [at 9.23 µM]
32 | CC(=O)O[C@H]1C[C@@H](O)C(C)(C)C2C[C@@H](OC(C)=O)[C@]3(C)C(CC[C@@]4(C)[C@H](c5ccoc5)OC(=O)[C@H]5O[C@]543)[C@]21C (stereo partly drawn) | 0.255% [at 17.3 µM] (inactive) | –
33 | COc1cc(O[C@@H]2O[C@H](CO[C@H]3OC[C@](O)(CO)[C@H]3O)[C@@H](O)[C@H](O)[C@H]2O)cc(OC)c1O | -3.84% [at 17.3 µM] (inactive) | –
34 | C=CC(C)(O)C1CC2C3(C)CCCC(C)(C)C3C(O)C(O)C2(C)O1 (stereo not drawn) | – | inactive
35 | CC1(C)C=Cc2c(ccc3c2[N+]([O-])=C2C3(O)CC34NC(=O)C5(CCCN5C3=O)CC4C2(C)C)O1 (stereo not drawn) | – | inactive [at 17.3 µM]
36 | O=C(O)C(Cc1ccccc1)NC(=O)C1CCCN1 (stereo not drawn) (H-Pro-Phe-OH; configuration not given here) | -4.2% (inactive) | –
37 | C=C1CC2C(C)(CCC(=O)O)C(C(C)(C)O)CCC2(C)C2(C(=O)OC)C(=O)C(C)(O)C(=O)C12C (stereo not drawn) | -14.3% [at 17.3 µM] (inactive) | –
38 | COc1cc2c(cc1O)CC(O)(CO)C(CO)C2c1ccc(OC2OC(CO)C(O)C(O)C2O)c(OC)c1 (stereo not drawn) | -5.68% [at 17.3 µM] (inactive) | –
